Screens (PubChem BioAssay)
MCF10A rereplic – A quantitative high throughput screen for small molecules that induce DNA re-replication in MCF 10a normal breast cells | MCF 10A DNA re-replication, Hoechst nuclear intensity, 48 h | Potency, µM (series often up to 46.1 µM), inactives show at the highest dose activity, positive = re-replication, most hits filed as activators | 2.9% of 350,000 active | AID 624296, 2012; note: potency is the fitted concentration of half-maximal effect; % of control where 0% means no effect; nearly all actives have a fitted effect of over 50% in size
KB-3-1 tox – qHTS assay for MDR1-selective chemotherapeutics: Primary screen using the parental adenocarcinoma cell KB-3-1; KB-3-1 viability, CellTiter-Glo ATP luminescence, 72 h; Potency, µM (doses to about 46.1 µM), hits mostly cytotoxic; 1.4% of 400,000 active; AID 1347075, 2019; note: potency is the fitted concentration of half-maximal effect; % is set by controls: 0 for no effect and ±100 for the full control effect; nearly all actives have a fitted effect of over 60% in size
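Cytotoxicity measured as CellTiter-Glo luminescence after 72 h at 37 C. Compound titrations were pinned onto drug-naive KB-3-1 parental adenocarcinoma cells grown in DMEM with 10% FBS, and normalized data fitted to concentration-response curves.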
Giardia killer – Small Molecules that selectively kill Giardia lamblia: qHTS. Giardia lamblia trophozoite viability. activity change, % at 7.66 µM, hits read low. 0.15% of 340,000 active; in the data active = activity change below about -80%; inconclusive = between about -30% and that limit;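 note: parasites exposed to compound for two days anaerobically before the ATP read; % is set by controls: 0 for no effect and ±100 for the full control effect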
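Trophozoites 100 cells/well + cpd; 48 hrs, 37 deg C, anaerobic. ATPLite 1-Step added, 15-30 min RT, luminescence read (ATP-based viability).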
SW480 rereplic – A quantitative high throughput screen for small molecules that induce DNA re-replication in SW480 colon adenocarcinoma cells; SW480 DNA re-replication, Hoechst DNA content imaging, 48 h; Potency, µM (doses to about 46.1 µM), for the others: at the top dose re-replication activation, actives largely listed as activators; 1.8% of 340,000 active; AID 624297, 2012; note: potency is the fitted concentration of half-maximal effect; % of control where 0% means no effect; nearly all actives have a fitted effect of over 55% in size
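Image-based DNA-content assay: after two days of treatment, nuclei were labelled with the DNA dye Hoechst and imaged, and hits were compounds raising the count of nuclei showing high fluorescence intensity.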
S-ASM inh – Inhibitors of Secretory Acid Sphingomyelinase (S-ASM): qHTS | Potency, µM (top dose mostly 57.5 µM), for the others: at the highest dose activity change, negative = inhibition, usual class: inhibitors | Sphingomyelin phosphodiesterase (Homo sapiens), P17405 | 0.006% of 340,000 active | placental ASM, HMU-PC fluorogenic substrate, 60 min; note: potency is the fitted concentration of half-maximal effect
Target sequence (P17405 47-631 limits assumed): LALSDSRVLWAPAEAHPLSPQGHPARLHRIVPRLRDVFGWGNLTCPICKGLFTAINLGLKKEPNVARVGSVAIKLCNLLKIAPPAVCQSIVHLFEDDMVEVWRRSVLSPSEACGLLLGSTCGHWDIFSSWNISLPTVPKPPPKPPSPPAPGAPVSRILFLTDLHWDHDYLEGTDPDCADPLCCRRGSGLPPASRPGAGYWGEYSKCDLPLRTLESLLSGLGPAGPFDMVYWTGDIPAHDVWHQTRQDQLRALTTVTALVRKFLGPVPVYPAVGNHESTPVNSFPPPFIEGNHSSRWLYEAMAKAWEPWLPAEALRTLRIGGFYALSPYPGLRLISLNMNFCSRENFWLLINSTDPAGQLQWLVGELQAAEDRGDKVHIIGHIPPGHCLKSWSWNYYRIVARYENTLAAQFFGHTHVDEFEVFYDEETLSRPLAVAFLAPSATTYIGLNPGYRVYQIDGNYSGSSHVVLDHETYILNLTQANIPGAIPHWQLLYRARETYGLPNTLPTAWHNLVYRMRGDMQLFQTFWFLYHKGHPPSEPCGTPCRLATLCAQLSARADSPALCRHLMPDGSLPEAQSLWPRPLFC
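HMU-PC0 cleavage (9 uM final) by human placental ASM, 60 min at 37 °C following 10 min compound exposure at RT; stopped at pH 10, fluorescence Ex 386/Em 447 nm.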
KB-V1 cytotox – qHTS assay for MDR1-selective chemotherapeutics: Primary screen using the drug-selected MDR subline cells KB-V1; KB-V1 MDR cells viability, CellTiter-Glo, 72 h; Potency, µM (doses to about 46.1 µM), hits mostly cytotoxic; 3.4% of 400,000 active; AID 1347076, 2019; note: potency is the fitted concentration of half-maximal effect; % is set by controls: 0 for no effect and ±100 for the full control effect; nearly all actives have a fitted effect of over 60% in size
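qHTS viability screen in drug-selected KB-V1 MDR cells: 72 h compound treatment at 37 degrees C, ATP luminescence end point.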
Active calls of the source: *; [ ] = another dose, or the depositor's remark. Hits are enriched below; roughly 6.9% of the tested compounds scored in any of these assays. Unless noted, calls come from the whole dose curve; as a rule, active = well fitted curve in the direction sought with a large enough effect; inconclusive = small, poorly fitted or top-dose-only effect, or another doubt; inactive = no such curve, though single readings can be large; an effect the other way counts as inactive or inconclusive.

What do the screens show for `N=c1c(C(=O)NC2CCCCC2)cc2c(=O)n3ccccc3nc2n1Cc1ccco1`?
MCF10A rereplic: inconclusive; KB-3-1 tox: inactive; Giardia killer: -14.8; SW480 rereplic: 20.6µM*; S-ASM inh: 309.6%; KB-V1 cytotox: inactive

How did CC1(C)CC(=O)c2sc(NC(=O)CCS(=O)(=O)c3ccccc3)nc2C1 do in these assays?
MCF10A rereplic: 23.1µM*; KB-3-1 tox: 20.6µM*; Giardia killer: 0.9; SW480 rereplic: -1.7%; S-ASM inh: 12.2%; KB-V1 cytotox: inactive

What do the screens show for `CCOc1cc(NC(=O)c2ccccc2OC)c(OCC)cc1NC(=O)c1ccccc1`?
MCF10A rereplic: inconclusive; KB-3-1 tox: inconclusive; Giardia killer: 3.9; SW480 rereplic: 14.6µM*; S-ASM inh: 173.9%; KB-V1 cytotox: inactive

What do the screens show for `CCc1ccc(-n2c(=O)c3c4c(sc3n(CC(=O)NCCCOC)c2=O)CCCC4)cc1`?
KB-3-1 tox: inactive; KB-V1 cytotox: inactive

Results for O=C(CC1SC(=Nc2ccc(OC(F)F)cc2)N(CCN2CCOCC2)C1=O)Nc1ccc(F)cc1F (centres undefined) ?
MCF10A rereplic: 0.7%; KB-3-1 tox: inactive; Giardia killer: -17.5; SW480 rereplic: -5.9%; S-ASM inh: -7.9%; KB-V1 cytotox: inactive

How did CCOC(=O)c1nc(Nc2ccc(C)cc2)c2ccccc2n1 do in these assays?
MCF10A rereplic: 0.9%; KB-3-1 tox: inactive; Giardia killer: 3.1; SW480 rereplic: inconclusive; S-ASM inh: -7.3%; KB-V1 cytotox: inconclusive

How did Cc1ccc(NC(=O)CSc2nc3ccc(Nc4nc(N5CCOCC5)nc(N5CCOCC5)n4)cc3s2)cc1 do in these assays?
MCF10A rereplic: 5.8µM*; KB-3-1 tox: inconclusive; Giardia killer: -7.9; SW480 rereplic: inconclusive; S-ASM inh: -2.5%; KB-V1 cytotox: inconclusive

How did COc1cc(C2NCC(c3ccc(Cl)cc3Cl)c3c2[nH]c2ccccc32)cc(OC)c1OC (centres undefined) do in these assays?
MCF10A rereplic: 18.4µM*; KB-3-1 tox: 18.4µM*; Giardia killer: 10.0; SW480 rereplic: inconclusive; S-ASM inh: -20.9%; KB-V1 cytotox: inconclusive

What do the screens show for `CCOc1ccc(N(CC)S(=O)(=O)N2CCCC(C(=O)Nc3cc(Cl)ccc3OC)C2)cc1` (centres undefined)?
KB-3-1 tox: inactive; KB-V1 cytotox: inactive

Results for CS(=O)(=O)N(CC(=O)N1CCN(Cc2ccc3c(c2)OCO3)CC1)C1CCCCC1 ?
MCF10A rereplic: -4.6%; KB-3-1 tox: inactive; Giardia killer: 2.6; SW480 rereplic: -5.8%; S-ASM inh: 2.9%; KB-V1 cytotox: 20.6µM*

What do the screens show for `CC1C(C#N)=C(N)OC2=C1C(=O)CC(C)(C)C2` (centres undefined)?
MCF10A rereplic: -193.6%[0.0737 µM]; KB-3-1 tox: inactive; Giardia killer: -7.7; SW480 rereplic: -1.3%; S-ASM inh: 4.6%; KB-V1 cytotox: inconclusive

What do the screens show for `Cc1nnc(-c2cccc(Br)c2)c2cn(-c3ccccc3Cl)nc12`?
MCF10A rereplic: 14.2%; KB-3-1 tox: inconclusive; Giardia killer: 8.8; SW480 rereplic: -13.6%; S-ASM inh: -7.7%; KB-V1 cytotox: inconclusive

What do the screens show for `CC(C)c1ccc(NC(=O)c2ccc3c(c2)CCCN3S(C)(=O)=O)cc1`?
KB-3-1 tox: inactive; KB-V1 cytotox: inconclusive

Results for CCc1ccc(N/C(SCc2cccc(F)c2)=C(/C#N)C(=O)NCc2ccco2)cc1 ?
MCF10A rereplic: 15.8%; KB-3-1 tox: inactive; Giardia killer: -5.0; SW480 rereplic: inconclusive; S-ASM inh: -2.5%; KB-V1 cytotox: inconclusive

How did CCc1ccc(OCC(=O)N(Cc2cccs2)c2ccc(Cl)cc2)cc1 do in these assays?
KB-3-1 tox: inactive; KB-V1 cytotox: inactive

Results for CC1=C(C#N)C(c2cccnc2)C2=C(N1)c1ccccc1C2=O (centres undefined) ?
MCF10A rereplic: 1.3%; KB-3-1 tox: inactive; Giardia killer: -12.7; SW480 rereplic: -4.7%; S-ASM inh: 2.6%; KB-V1 cytotox: inactive
